{"source": "paper PMC7862700", "about": "“An all-to-all approach to the identification of sequence-specific readers for epigenetic DNA modifications on cytosine”", "assay_in_all_cases": "DAPPL (digital affinity profiling via proximity ligation, sequencing); 10 mM Tris-HCl pH 7.5, 50 mM NaCl, 1 mM DTT, 4% glycerol, room temperature, 30 min; GST-TFs on glutathione beads, 16-mer random dsDNA library, 0.1% formaldehyde crosslink after washing; high values mean tight binding", "settings_in_all_cases": "protein: recombinant; tags: N-terminal GST; dsDNA, one strand shown", "key": {"ELK1": {"target": "T1, ELK1 (Homo sapiens, UniProt P19419 1-428)", "T1 sequence": "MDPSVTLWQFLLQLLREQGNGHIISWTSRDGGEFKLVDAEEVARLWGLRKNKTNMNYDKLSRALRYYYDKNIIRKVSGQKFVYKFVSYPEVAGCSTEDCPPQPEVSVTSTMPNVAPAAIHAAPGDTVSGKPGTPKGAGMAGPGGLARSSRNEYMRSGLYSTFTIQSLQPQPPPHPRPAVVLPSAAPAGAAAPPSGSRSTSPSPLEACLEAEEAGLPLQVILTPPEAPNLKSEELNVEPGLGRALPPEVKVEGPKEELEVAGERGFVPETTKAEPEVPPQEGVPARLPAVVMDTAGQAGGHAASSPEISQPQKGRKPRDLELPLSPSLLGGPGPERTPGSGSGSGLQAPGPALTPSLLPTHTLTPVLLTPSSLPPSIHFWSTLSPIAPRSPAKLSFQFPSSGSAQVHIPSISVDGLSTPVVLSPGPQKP", "outline": "(§1)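 Yeast served to express human transcription factors as GST fusions, which were then captured on glutathione beads and labelled with DNA barcodes. Pooled with a tag-only sample, they were incubated with 200 nmole of a 16-mer random double-stranded DNA library for 30 min at room temperature in Tris/NaCl/DTT/glycerol buffer, washed, crosslinked with 0.1% formaldehyde, ligated by proximity, amplified by PCR and sequenced. Dividing each hexamer's read frequency for a factor by its frequency for the tag-only sample gives the binding signal.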"}, "GABPA": {"target": "T2, GABPA (Homo sapiens, UniProt Q06546 1-454)", "T2 sequence": "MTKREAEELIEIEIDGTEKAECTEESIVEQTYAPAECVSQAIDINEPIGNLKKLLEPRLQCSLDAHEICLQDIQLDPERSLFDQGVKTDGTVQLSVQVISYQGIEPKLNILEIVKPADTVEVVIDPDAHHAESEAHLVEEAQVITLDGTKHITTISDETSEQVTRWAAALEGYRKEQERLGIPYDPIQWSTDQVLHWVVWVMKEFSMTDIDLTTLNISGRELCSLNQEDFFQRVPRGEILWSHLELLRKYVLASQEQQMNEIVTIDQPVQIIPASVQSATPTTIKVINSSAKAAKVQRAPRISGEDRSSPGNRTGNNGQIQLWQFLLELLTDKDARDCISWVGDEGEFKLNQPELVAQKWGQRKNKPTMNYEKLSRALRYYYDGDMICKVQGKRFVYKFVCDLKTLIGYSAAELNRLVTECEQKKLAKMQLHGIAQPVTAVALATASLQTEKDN", "outline": "as §1"}, "ERG": {"target": "T3, ERG (Homo sapiens, UniProt P11308 1-479)", "T3 sequence": "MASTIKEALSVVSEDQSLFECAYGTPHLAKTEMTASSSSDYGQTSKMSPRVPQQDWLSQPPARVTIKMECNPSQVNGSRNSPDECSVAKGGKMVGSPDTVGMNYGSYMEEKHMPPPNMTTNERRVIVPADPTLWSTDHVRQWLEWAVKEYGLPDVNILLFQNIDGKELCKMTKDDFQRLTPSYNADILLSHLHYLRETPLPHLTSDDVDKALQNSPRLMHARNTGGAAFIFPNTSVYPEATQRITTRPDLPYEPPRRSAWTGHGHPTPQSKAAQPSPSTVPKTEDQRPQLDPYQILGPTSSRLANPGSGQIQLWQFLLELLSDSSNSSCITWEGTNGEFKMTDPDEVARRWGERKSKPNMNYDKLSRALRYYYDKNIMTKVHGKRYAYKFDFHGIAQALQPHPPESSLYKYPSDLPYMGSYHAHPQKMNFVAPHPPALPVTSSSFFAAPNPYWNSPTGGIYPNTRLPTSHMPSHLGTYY", "outline": "as §1"}, "ELF1": {"target": "ELF1 (Homo sapiens, UniProt P32519 1-619)", "sequence (P32519 whole entry)": "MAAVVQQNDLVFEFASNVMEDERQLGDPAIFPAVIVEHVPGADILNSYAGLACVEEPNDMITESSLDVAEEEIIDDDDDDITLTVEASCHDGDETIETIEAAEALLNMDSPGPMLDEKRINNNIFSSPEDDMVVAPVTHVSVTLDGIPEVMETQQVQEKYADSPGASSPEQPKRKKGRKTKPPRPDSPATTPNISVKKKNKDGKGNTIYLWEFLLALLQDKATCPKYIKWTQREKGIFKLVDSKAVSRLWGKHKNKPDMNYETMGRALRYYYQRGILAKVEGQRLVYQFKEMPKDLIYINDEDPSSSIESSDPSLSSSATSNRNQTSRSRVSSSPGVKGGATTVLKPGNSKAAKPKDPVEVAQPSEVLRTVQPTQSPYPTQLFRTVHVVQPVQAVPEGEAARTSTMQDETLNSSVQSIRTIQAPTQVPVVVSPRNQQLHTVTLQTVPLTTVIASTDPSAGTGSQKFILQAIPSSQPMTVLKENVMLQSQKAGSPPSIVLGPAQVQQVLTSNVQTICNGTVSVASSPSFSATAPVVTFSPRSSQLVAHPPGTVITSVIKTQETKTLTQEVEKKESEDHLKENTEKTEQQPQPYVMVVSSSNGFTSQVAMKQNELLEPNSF", "outline": "as §1"}, "EHF": {"target": "T4, EHF (Homo sapiens, UniProt Q9NZC4 1-300)", "T4 sequence": "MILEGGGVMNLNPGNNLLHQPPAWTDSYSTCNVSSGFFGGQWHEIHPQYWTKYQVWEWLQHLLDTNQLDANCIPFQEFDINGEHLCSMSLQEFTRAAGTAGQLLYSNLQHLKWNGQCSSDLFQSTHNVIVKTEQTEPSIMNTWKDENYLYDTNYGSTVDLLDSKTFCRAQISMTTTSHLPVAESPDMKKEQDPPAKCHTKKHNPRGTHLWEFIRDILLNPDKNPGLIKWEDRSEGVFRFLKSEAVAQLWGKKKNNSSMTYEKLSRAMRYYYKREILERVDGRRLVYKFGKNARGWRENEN", "outline": "as §1"}, "FEV": {"target": "T5, FEV (Homo sapiens, UniProt Q99581 1-238)", "T5 sequence": "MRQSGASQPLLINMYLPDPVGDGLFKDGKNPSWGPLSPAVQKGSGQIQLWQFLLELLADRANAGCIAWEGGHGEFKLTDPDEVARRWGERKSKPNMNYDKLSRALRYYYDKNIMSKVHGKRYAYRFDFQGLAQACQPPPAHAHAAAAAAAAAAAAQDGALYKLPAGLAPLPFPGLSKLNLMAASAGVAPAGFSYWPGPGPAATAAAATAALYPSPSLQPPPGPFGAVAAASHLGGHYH", "outline": "as §1"}, "ETV5": {"target": "ETV5 (Homo sapiens, UniProt P41161 1-510)", "sequence (P41161 whole entry)": "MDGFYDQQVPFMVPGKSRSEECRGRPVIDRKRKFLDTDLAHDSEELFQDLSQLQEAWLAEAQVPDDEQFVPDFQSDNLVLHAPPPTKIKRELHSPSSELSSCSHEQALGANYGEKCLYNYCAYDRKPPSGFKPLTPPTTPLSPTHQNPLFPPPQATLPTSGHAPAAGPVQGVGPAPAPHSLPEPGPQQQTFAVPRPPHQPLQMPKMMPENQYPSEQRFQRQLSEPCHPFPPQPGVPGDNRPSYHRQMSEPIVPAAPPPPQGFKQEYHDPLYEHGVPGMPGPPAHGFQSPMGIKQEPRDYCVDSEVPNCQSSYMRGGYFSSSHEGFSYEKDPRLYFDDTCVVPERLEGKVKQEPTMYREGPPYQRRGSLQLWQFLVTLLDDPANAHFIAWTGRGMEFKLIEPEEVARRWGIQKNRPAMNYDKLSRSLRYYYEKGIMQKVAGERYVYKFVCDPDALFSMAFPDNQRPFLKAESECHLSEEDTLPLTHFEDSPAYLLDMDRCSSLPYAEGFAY", "outline": "as §1"}, "ELF4": {"target": "ELF4 (Homo sapiens, UniProt Q99607 1-663)", "sequence (Q99607 whole entry)": "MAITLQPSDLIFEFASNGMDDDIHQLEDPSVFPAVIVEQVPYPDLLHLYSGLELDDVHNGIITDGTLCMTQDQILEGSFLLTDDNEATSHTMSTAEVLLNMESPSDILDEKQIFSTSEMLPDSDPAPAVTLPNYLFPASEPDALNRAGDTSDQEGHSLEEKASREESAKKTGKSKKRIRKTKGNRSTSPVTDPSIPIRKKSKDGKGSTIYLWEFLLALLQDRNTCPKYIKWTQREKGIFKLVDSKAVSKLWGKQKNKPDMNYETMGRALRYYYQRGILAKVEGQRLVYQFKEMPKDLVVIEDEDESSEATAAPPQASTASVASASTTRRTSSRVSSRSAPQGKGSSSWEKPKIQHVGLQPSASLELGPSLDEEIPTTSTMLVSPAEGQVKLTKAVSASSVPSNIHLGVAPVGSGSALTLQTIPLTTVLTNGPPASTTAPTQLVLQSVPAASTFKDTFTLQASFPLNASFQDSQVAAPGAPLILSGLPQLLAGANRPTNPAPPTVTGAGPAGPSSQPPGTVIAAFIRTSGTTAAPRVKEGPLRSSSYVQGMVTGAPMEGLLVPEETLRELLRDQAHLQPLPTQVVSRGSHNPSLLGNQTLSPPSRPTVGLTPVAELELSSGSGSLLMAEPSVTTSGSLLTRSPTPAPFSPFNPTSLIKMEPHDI", "outline": "as §1"}, "ELK4": {"target": "T6, ELK4 (Homo sapiens, UniProt P28324-2 1-405)", "T6 sequence": "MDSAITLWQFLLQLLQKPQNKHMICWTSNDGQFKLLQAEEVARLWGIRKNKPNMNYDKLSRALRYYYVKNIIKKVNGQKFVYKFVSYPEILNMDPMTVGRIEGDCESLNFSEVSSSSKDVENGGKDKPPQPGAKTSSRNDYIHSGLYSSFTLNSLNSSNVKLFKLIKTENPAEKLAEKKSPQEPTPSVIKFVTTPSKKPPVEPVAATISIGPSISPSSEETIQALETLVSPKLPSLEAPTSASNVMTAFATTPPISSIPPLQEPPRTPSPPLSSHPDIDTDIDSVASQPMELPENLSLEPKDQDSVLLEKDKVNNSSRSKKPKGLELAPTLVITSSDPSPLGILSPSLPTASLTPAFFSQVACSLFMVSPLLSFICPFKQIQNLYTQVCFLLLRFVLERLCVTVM", "outline": "as §1"}, "ETV2": {"target": "T7, ETV2 (Homo sapiens, UniProt O00321 1-342)", "T7 sequence": "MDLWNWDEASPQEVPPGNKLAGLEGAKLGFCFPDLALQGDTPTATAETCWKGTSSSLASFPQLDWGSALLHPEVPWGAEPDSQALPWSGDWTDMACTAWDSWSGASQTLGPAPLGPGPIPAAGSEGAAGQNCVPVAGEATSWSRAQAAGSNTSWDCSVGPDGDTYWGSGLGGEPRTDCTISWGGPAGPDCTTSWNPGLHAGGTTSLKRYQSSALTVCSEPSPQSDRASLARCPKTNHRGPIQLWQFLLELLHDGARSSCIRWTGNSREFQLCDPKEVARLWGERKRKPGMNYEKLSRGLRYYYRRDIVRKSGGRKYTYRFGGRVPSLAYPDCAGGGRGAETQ", "outline": "as §1"}, "ERF": {"target": "T8, ERF (Homo sapiens, UniProt P50548 1-548)", "T8 sequence": "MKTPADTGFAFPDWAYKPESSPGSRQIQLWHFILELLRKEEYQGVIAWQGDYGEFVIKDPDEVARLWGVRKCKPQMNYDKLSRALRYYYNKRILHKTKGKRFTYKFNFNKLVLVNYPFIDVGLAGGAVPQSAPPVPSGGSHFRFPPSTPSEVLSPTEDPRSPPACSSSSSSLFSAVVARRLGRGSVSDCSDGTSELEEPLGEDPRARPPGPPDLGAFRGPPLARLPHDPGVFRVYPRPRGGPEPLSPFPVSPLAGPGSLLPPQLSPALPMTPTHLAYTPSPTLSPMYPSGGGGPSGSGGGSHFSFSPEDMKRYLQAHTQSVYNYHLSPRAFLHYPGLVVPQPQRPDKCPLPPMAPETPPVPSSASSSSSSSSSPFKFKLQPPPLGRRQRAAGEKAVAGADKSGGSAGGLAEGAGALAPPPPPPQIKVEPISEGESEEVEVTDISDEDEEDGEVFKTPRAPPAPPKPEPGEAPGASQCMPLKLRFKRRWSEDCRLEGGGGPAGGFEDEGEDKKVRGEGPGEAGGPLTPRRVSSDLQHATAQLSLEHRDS", "outline": "as §1"}, "ETV3L": {"target": "T9, ETV3L (Homo sapiens, UniProt Q6ZN32 1-361)", "T9 sequence": "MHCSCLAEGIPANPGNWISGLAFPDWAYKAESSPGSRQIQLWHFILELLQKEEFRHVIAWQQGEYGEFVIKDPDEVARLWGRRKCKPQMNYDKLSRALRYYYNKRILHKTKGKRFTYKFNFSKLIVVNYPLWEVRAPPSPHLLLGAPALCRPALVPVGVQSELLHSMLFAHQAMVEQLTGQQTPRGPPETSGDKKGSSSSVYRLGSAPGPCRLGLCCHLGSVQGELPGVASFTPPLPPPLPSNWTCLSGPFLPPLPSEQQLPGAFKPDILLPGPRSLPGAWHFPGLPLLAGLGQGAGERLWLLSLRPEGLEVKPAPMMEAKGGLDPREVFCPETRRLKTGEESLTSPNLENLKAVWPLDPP", "outline": "as §1"}, "ETS2": {"target": "T10, ETS2 (Homo sapiens, UniProt P15036 1-469)", "T10 sequence": "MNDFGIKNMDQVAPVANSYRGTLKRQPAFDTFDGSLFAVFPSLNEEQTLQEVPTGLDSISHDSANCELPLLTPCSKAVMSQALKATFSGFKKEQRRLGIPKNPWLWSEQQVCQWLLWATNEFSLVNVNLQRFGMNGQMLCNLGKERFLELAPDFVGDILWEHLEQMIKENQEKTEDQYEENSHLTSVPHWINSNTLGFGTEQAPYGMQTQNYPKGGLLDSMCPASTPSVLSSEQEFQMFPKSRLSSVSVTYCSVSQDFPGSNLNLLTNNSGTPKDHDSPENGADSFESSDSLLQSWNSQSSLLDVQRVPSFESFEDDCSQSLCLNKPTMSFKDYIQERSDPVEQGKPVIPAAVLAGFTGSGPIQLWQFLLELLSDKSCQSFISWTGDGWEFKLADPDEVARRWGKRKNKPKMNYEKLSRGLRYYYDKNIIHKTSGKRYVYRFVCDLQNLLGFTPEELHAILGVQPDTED", "outline": "as §1"}, "ETV7": {"target": "T11, ETV7 (Homo sapiens, UniProt Q9Y603 1-341)", "T11 sequence": "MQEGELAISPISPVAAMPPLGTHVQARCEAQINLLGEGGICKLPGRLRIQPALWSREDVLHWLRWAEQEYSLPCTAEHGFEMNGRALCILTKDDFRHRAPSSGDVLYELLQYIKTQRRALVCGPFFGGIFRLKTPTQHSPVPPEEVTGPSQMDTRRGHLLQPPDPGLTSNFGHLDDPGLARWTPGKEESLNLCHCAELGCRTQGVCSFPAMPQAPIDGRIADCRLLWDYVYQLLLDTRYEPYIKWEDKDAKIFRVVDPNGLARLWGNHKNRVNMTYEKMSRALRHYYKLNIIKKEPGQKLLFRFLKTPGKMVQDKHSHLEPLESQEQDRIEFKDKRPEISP", "outline": "as §1"}}, "data": [{"sequence": "ACAGCA", "values": [{"measurement": "binding signal", "setting": "ELK1", "result": "1.03 fold enrichment (6-mer frequency, TF over GST control)"}, {"measurement": "binding signal", "setting": "GABPA", "result": "1.08 fold enrichment (6-mer frequency, TF over GST control)"}, {"measurement": "binding signal", "setting": "ERG", "result": "1 fold enrichment (6-mer frequency, TF over GST control)"}, {"measurement": "binding signal", "setting": "ELF1", "result": "1.06 fold enrichment (6-mer frequency, TF over GST control)"}, {"measurement": "binding signal", "setting": "EHF", "result": "1.03 fold enrichment (6-mer frequency, TF over GST control)"}, {"measurement": "binding signal", "setting": "FEV", "result": "1 fold enrichment (6-mer frequency, TF over GST control)"}, {"measurement": "binding signal", "setting": "ETV5", "result": "1.03 fold enrichment (6-mer frequency, TF over GST control)"}, {"measurement": "binding signal", "setting": "ELF4", "result": "1.04 fold enrichment (6-mer frequency, TF over GST control)"}, {"measurement": "binding signal", "setting": "ELK4", "result": "1.02 fold enrichment (6-mer frequency, TF over GST control)"}, {"measurement": "binding signal", "setting": "ETV2", "result": "1.06 fold enrichment (6-mer frequency, TF over GST control)"}, {"measurement": "binding signal", "setting": "ERF", "result": "1.07 fold enrichment (6-mer frequency, TF over GST control)"}, {"measurement": "binding signal", "setting": "ETV3L", "result": "1.06 fold enrichment (6-mer frequency, TF over GST control)"}, {"measurement": "binding signal", "setting": "ETS2", "result": "1.09 fold enrichment (6-mer frequency, TF over GST control)"}, {"measurement": "binding signal", "setting": "ETV7", "result": "1.15 fold enrichment (6-mer frequency, TF over GST control)"}]}]}
